The whole screen tested about 360,000 compounds, of which about 7,500 (2.1%) were called active. Roughly 20% stayed inconclusive and do not appear here. Calls follow the shape of the dose curve; as a rule, active = well fitted inhibition curve with a large enough effect; inconclusive = small, poorly fitted or top-dose-only effect, or effect the other way; inactive = flat fitted curve, though single readings scatter. The sample as a whole holds a higher share of actives than the screen did.
Experiment: Nrf2 qHTS screen for inhibitors; also: nearly all actives have a fitted effect of over 60% in size
Conditions: A549 ARE-Fluc reporter, luciferase luminescence, 18-24 h; series mostly up to 46 µM; activity change, negative = inhibition: at the top concentration
Outline: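 Quantitative HTS in A549 cells stably bearing an antioxidant response element-firefly luciferase construct. Inhibition of Nrf2-driven transcription was scored by luminescence after 18-24 h of compound exposure at 37 °C.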
% is scaled to controls: 0 for no effect and ±100 for the full control effect; potency is read from the fitted curve at half-maximal effect.

Structure (SMILES)	activity change, negative = inhibition	Potency
COc1cccc(C=CC(=O)C=CC=Cc2ccccc2)c1	-3.74% (inactive)	–
O=C(Nc1cccc(S(=O)(=O)N2CCOCC2)c1)C12CC3CC(CC(C3)C1)C2	1.01% (inactive)	–
CN(C)CCCNC(=O)/C=C/c1ccc(OCc2c(F)cccc2Cl)cc1	–	20.6 µM (active)
CCn1c(CN2CCC(C)CC2)nc2cc(NC(=O)c3ccccc3[N+](=O)[O-])ccc21	-4.26% (inactive)	–
CCOC(=O)C1=C(C)NC(=S)NC1c1cccs1 (stereo not drawn)	7.07% (inactive)	–
COc1cc(C(=O)N2CCN(S(=O)(=O)c3ccc(C(C)C)cc3)CC2)ccc1OCC(=O)N1CCOCC1	2.4% (inactive)	–
Oc1ccc(-c2nc3ccccc3nc2-c2ccc(O)cc2O)c(O)c1	2.55% (inactive)	–
CC1=C(C(N)=O)C(c2ccc(Br)cc2)n2ncnc2N1 (stereo not drawn)	-20% (inactive)	–
CN(C)CCCN(C(=O)c1ccc(S(=O)(=O)N2CCCCCC2)cc1)c1nc2ccc(Br)cc2s1	–	25.9 µM (active)
CCN(CCCNC(=O)c1cc2c(=O)n(CC)c3ccccc3c2s1)Cc1ccccc1	-3.82% (inactive)	–
CCOC(=O)C1CCCN(C(=O)c2sc3nc(C)nc(N4CCOCC4)c3c2C)C1 (stereo not drawn)	-3.67% (inactive)	–
COc1cc(F)c(S(=O)(=O)N2CCCN(S(=O)(=O)c3ccc(N)cc3)CC2)c(F)c1	-10% (inactive)	–
CCCOc1ccc(C(=O)Nc2ccc3oc(-c4cccc(Cl)c4Cl)nc3c2)cc1	–	5.8 µM (active)
CC1CN(C(=O)N2CCC(C(=O)NCc3cccs3)CC2)c2ccccc2O1 (stereo not drawn)	-14% (inactive)	–
CCN1C[C@@H]2[C@@H]3C(=O)N(Cc4ccccc4)C(=O)[C@@H]3[C@](Cc3ccccc3)(C(=O)OC)N2C1=NC1CCCCC1	-21.2% (inactive)	–
Cc1ccc(NC(=O)CCNC(=O)c2ccc([N+](=O)[O-])cc2)cc1S(=O)(=O)N1CCOCC1	3.63% (inactive)	–
O=C(NC(Nc1nc2ccc([N+](=O)[O-])cc2s1)(C(F)(F)F)C(F)(F)F)c1ccccc1	–	2.59 µM (active)
CC(=O)c1c(C)[nH]c(C(=O)COC(=O)c2cccs2)c1C	-11.4% (inactive)	–
Cc1ccc(NC(=O)CN(C)C(=O)c2cccc(S(=O)(=O)N3CCCC3)c2)cc1	0.0961% (inactive)	–
CC(C)(C)OC(=O)NCCCCCNC(=O)c1[nH]cnc1C(=O)Nc1nccs1	-19.6% (inactive)	–
CCc1nc2nc(C)cc(Nc3ccc(F)c(Cl)c3)n2n1	-13.4% (inactive)	–
Cc1cc(N)n(-c2ccc(S(=O)(=O)N3CCCC3)cc2[N+](=O)[O-])n1	5.75% (inactive)	–
Cc1ccccc1C(=O)N(Cc1ccc(N(C)C)cc1)CC1CCCO1 (stereo not drawn)	-10.2% (inactive)	–
CCN(C(=O)c1sc2cc(OC)ccc2c1Cl)c1ccccc1	-27.9% (inactive)	–
O=C(NCCCc1ccccc1)c1ccc2c(c1)sc1nc(-c3ccc(F)cc3)cn12	11.3% (inactive)	–

Structure (SMILES)	activity change, negative = inhibition	Potency
CCNC(=O)N(CC)C[C@H]1N[C@@](CC)(C(=O)OC)[C@H]2C(=O)N(Cc3ccccc3)C(=O)[C@@H]12	0.165% (inactive)	–
Cc1ccc(Oc2nc(-c3ccccn3)nc3ccccc23)cc1	-10.1% (inactive)	–
COc1ccc2c(c1)c(N1CCCC1=O)c(C(=O)Nc1ccc(OC)c(Cl)c1)n2C	-35.3% (inactive)	–
CCOC(=O)c1ccc(NC(=O)c2ncn(-c3ccccc3)n2)cc1	3.01% (inactive)	–
COc1ccc(S(=O)(=O)N2CCOCC2)cc1NC(=O)Cc1c(F)cccc1Cl	-7.15% (inactive)	–
CC(=O)c1c(C)[nH]c(C(=O)OCC(=O)NCCC(C)C)c1C	–	11.6 µM (active)
O=C(Nc1ccc(OC(F)(F)F)cc1)C1CCCN(S(=O)(=O)c2ccc(Br)s2)C1 (stereo not drawn)	-12.6% (inactive)	–
Cc1ccc(C(=O)NCCSc2c(C)[nH]c3ccccc23)cc1C	-4.57% [at 9.27 µM] (inactive)	–
COC(=O)c1ccc(CNC(=O)Cn2cc(C)c(=O)[nH]c2=O)cc1	-7.9% (inactive)	–
CCOC(=O)c1ccc(NC(=O)c2nc[nH]c2C(=O)N[C@@H](CCCCNC(=O)OC(C)(C)C)C(=O)OC(C)(C)C)cc1	–	23.1 µM (active)
COc1ccc(S(=O)(=O)Nc2cccc3c2O[C@H](CN(C)S(=O)(=O)c2ccc(OC)cc2)[C@@H](C)CN([C@H](C)CO)C3=O)cc1	-25% (inactive)	–
NC(=O)C1(Nc2ccc([N+](=O)[O-])cc2)CCCC1	-7.2% (inactive)	–
COc1ccc(-n2c(C)cc(C(=O)COC(=O)c3cc(OC)c(OC)cc3NC(=O)c3cccs3)c2C)cc1	-0.74% (inactive)	–
CCc1ccc(OCCCn2c(CCCNC(=O)C3CCCCC3)nc3ccccc32)cc1	0.143% (inactive)	–
CC1Sc2ccc(S(=O)(=O)CCC(=O)NCc3ccccc3Cl)cc2NC1=O (stereo not drawn)	-8.63% (inactive)	–
Cc1ccc(S(=O)(=O)c2cn(Cc3ccccc3)c3cc(N4CCCC4)c(F)cc3c2=O)c(C)c1	-14.6% (inactive)	–
COCCN(Cc1ccco1)C(=O)Cn1ncc2c([nH]c3ccccc32)c1=O	-8.84% (inactive)	–
CCOC(=O)Cc1csc(NC(=O)Nc2ccccc2)n1	5.68% (inactive)	–
CN(C)S(=O)(=O)c1ccc(Oc2ccc(S(=O)(=O)N(C)C)cc2)cc1	–	13 µM (active)
CN(Cc1cccnc1)C(=O)c1cc(COc2ccc3ncccc3c2)on1	–	4.61 µM (active)
CC(=O)Nc1ccc(S(=O)(=O)NCCC(=O)N2CCN(c3ccccc3Cl)CC2)cc1	-4.63% (inactive)	–
COc1ccc(CCn2cc3c(c2-c2ccc(Br)cc2)c(=O)n(C)c(=O)n3C)cc1OC	-14.1% (inactive)	–
CN(C)c1ccc(NC(=O)CSc2nc(-c3ccco3)cc(C(F)(F)F)n2)cc1	4.36% (inactive)	–
O=C(NNC(=O)c1ccccc1O)c1ccccc1O	-25.8% (inactive)	–
Cc1cc(C)c(-c2csc(NC(=O)CCCc3nc4ccccc4c(=O)[nH]3)n2)c(C)c1	–	9.2 µM (active)

Structure (SMILES)	activity change, negative = inhibition	Potency
NC(=O)c1sc2nc3c(c(-c4ccccc4)c2c1N)CCC3	–	9.2 µM (active)
COc1ccccc1CNS(=O)(=O)c1cc(Br)cc2c1N(C(C)=O)C(C)C2 (stereo not drawn)	1.68% [at 9.27 µM] (inactive)	–
CC(Nc1nc(C(F)(F)F)nc2ccccc12)c1cccs1 (stereo not drawn)	4.12% (inactive)	–
COc1ccc(C(=O)NNC(=S)NC(=O)c2ccccc2[N+](=O)[O-])cc1	-1.05% (inactive)	–
CC(C)Cn1c(N)c(C(=O)COC(=O)CN2C(=O)C3CC=CCC3C2=O)c(=O)n(C)c1=O (stereo not drawn)	–	4.61 µM (active)
Cc1ccc(C)c(-n2c(SCC(=O)O)nc3sc4c(c3c2=O)CCCC4)c1	-21% (inactive)	–
COc1ccc(-c2sc3ccc(OC)cc3c2C#Cc2ccccn2)cc1	11.5% (inactive)	–
CC(NC(=O)c1ccccc1)C(=O)OCC(=O)Nc1cccc(S(=O)(=O)N2CCCC2)c1 (stereo not drawn)	-4.58% (inactive)	–
NS(=O)(=O)c1ccc(NC(=O)COC(=O)c2c3c(nc4ccccc24)/C(=C\c2ccc4c(c2)OCO4)CCC3)cc1	-21.8% (inactive)	–
O=C(Nc1cccc(Cl)c1N1CCOCC1)c1ccc2c(c1)OCCO2	–	23.1 µM (active)
COc1cccc2oc(CCc3ccccc3)cc(=O)c12	16.4% (inactive)	–
Cc1ccc(S(=O)(=O)N2CCN(C(=O)c3cccs3)CC2)cc1	3.88% (inactive)	–
Cc1ccccc1C(=O)OC1OC(=O)C(Cl)=C1Nc1ccccc1 (stereo not drawn)	–	8.2 µM (active)
COc1ccc(C(=O)NCC(=O)N/N=C/c2ccc([N+](=O)[O-])s2)cc1OC	–	25.9 µM (active)
Cc1cccc(NC(=O)c2nnn(CC(=O)Nc3ccc(C(C)C)cc3)c2N)c1C	9.89% (inactive)	–
CC1=C(C(=O)NC2CC(C)(C)Cc3c2cnn3-c2ccc(C)cc2)OCCO1 (stereo not drawn)	-24% (inactive)	–
Cc1ccc(Cn2c(C)c3cnn(CC(=O)NCCN4CCOCC4)c(=O)c3c2C)cc1	-21.8% (inactive)	–
CCOc1ccc(NC(=S)N2CCC(NC(=O)c3ccccc3)CC2)cc1	2.87% (inactive)	–
CCC(=O)OCCNc1nc(-c2ccccc2)nc2ccccc12	10.9% (inactive)	–
O=C(c1cccs1)c1cn(CCOc2ccc(Cl)cc2)c2ccccc12	-11% (inactive)	–
COc1cc(/C=N/NC(=O)c2ccccc2)ccc1OS(=O)(=O)c1ccccc1	0.205% (inactive)	–
CC(C)N(C(=O)CSc1nc(COc2ccccc2)nc2ccccc12)C(C)C	-10.9% (inactive)	–
COc1cc2nc(NCC(C)c3ccccc3)n3nc(-c4ccccc4)nc3c2cc1OC (stereo not drawn)	22% (inactive)	–
CCc1ccc(S(=O)(=O)c2nnn3c2nc(N2CCN(CC)CC2)c2sccc23)cc1	28.1% (inactive)	–
C/C(=N\OCC(=O)O)c1ccc(Cl)cc1	1.65% (inactive)	–

Structure (SMILES)	activity change, negative = inhibition	Potency
CC(C)(C)Nc1nc(-c2ccccn2)nc2ccccc12	–	20.6 µM (active)
O=C1C(F)N([S+](=O)([O-])c2ccc3c(c2)OCCO3)CCN1[S+](=O)([O-])c1c(F)cccc1F (stereo not drawn)	1.59% (inactive)	–
COc1ccc(C)cc1Nc1nc2ccccc2c2nnc(C)n12	18.3% (inactive)	–
COc1ccc(CCNC(=O)c2ccc(NC(=O)CC3SC(N4CCCCC4)=NC3=O)cc2)cc1OC (stereo not drawn)	-4.44% (inactive)	–
O=C(NCC1CCCO1)c1ccc(S(=O)(=O)Nc2ccc(F)cc2)cc1 (stereo not drawn)	-17.6% (inactive)	–
C/C=C/c1ccc(OCC(=O)NNC(=O)CN(C)S(=O)(=O)c2ccc(C)cc2)c(OC)c1	2.15% (inactive)	–
Cc1cccc(S(=O)(=O)c2cn(Cc3ccccc3)c3cc(N4CCOCC4)c(F)cc3c2=O)c1	-18.8% (inactive)	–
CCCCOc1ccc(-c2ncc(C(=O)OCC)c(N)n2)cc1	-13.9% (inactive)	–
CCC(=O)N1CCc2cc(S(=O)(=O)NC(Cc3ccccc3)C(=O)NCc3ccccc3)ccc21 (stereo not drawn)	-2.93% (inactive)	–
O=C(CSc1nnc2c(n1)[nH]c1ccccc12)NC1CCCCC1	–	3.66 µM (active)
Cn1nccc1CNC(=O)c1ccnn1C	-3.22% (inactive)	–
COc1cc(C2CC(=O)Oc3cc(OC)c(OC)c(OC)c32)cc(OC)c1OC (stereo not drawn)	-9.18% (inactive)	–
CCc1ccc(S(=O)(=O)n2ccnc2)cc1	29.8% (inactive)	–
COc1cc(OC)cc(-c2nc3nc(C)c(CCC(=O)Nc4ccccc4)c(C)n3n2)c1	-0.881% (inactive)	–
Cc1ccc(NC(=O)C2CC(=O)N(c3ccc4c(c3)OCCO4)C2)cc1S(=O)(=O)N1CCCCCC1 (stereo not drawn)	–	5.8 µM (active)
CCCCNS(=O)(=O)c1ccc2nc(SCC(=O)Nc3cc(C)cc(C)c3)[nH]c2c1	–	13 µM (active)
CCCCn1nc(C(=O)Nc2cccc(C(=O)NC3CC3)c2)c2ccccc2c1=O	-23.9% (inactive)	–
CCN(Cc1ccccc1)C(=O)c1cn(-c2cccc(OC)c2)c(=O)c2ccccc12	22% (inactive)	–
CCN1/C(=C/C(=S)Nc2ccccc2)Sc2ccccc21	–	6.51 µM (active)
Cc1cc2c(cc1C)NC1(C[C@H]3CCC(=O)N4CC[C@@H](C1)[C@@H]34)C(=NC(C)(C)CC(C)(C)C)N2 (stereo partly drawn)	-23.5% (inactive)	–
COc1ccc(CSc2nnnn2-c2ccc(O)cc2)cc1F	–	14.6 µM (active)
CCc1ccc(CN(C)C(C)C(=O)Nc2ccc(S(=O)(=O)N3CCCC3)cc2)cc1 (stereo not drawn)	-9.67% (inactive)	–
CC(C)(C)n1nnnc1C(c1ccc(F)cc1)N1CCN(Cc2ccc3c(c2)OCO3)CC1 (stereo not drawn)	-7.86% (inactive)	–
